Here are results for 96 compounds from PubChem BioAssay AID1209 (Sanford-Burnham Center for Chemical Genomics, 2008).

About 810 (0.43%) of roughly 190,000 compounds were called active. No stated cut-off is given here; in the data, active means inhibition above about 50%; inactive means the rest. The full list was thinned out, with actives kept by preference.

The target of this test is Mannose-6-phosphate isomerase (Homo sapiens) (UniProt P34949). The test is described as follows: MPI enzyme activity inhibition – biochemical, fluorescence intensity, coupled assay, primary screen (AID 1209).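 Further: plate controls were DMSO vehicle for no effect and wells lacking substrate for full effect.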 Particulars: purified PMI enzyme, at 20 µM, stronger effect = higher value.
Sequence of Mannose-6-phosphate isomerase (Homo sapiens) (P34949 whole entry, looked up): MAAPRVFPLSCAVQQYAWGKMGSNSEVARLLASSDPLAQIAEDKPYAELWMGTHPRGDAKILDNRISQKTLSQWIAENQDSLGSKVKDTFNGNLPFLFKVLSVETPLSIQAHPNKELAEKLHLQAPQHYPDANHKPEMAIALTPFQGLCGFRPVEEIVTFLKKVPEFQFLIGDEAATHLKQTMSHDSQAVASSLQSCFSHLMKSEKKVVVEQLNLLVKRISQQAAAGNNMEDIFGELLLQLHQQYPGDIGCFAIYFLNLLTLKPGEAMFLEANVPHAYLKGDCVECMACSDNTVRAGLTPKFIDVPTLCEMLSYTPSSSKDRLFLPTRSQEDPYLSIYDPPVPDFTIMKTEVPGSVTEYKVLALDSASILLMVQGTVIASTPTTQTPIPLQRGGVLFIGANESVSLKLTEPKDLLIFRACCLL
Broadly, the inhibition is the drop in the measured response relative to a control, in per cent. On to `CC(Nc1ccc2c(c1)OCCO2)C(=O)N1CCc2ccccc21` (stereo unspecified), for which the inhibition was 6.4% (inactive).

Turning to `COc1ccccc1NC(=S)N(CCc1nc2cc(C)c(C)cc2[nH]1)Cc1cccnc1`, the inhibition is -2% (inactive).

Consider `O=C(/C=C/c1ccc([N+](=O)[O-])cc1)N(c1ccccn1)C1CCCCC1`, for which the inhibition was -38.1% (inactive).

`Cc1ccc(-n2nnc3c(=O)n(Cc4ccccn4)cnc32)cc1C`: the inhibition is -5.8% (inactive).

Regarding `O=c1c(O[C@@H]2O[C@H](CO)[C@H](O)[C@H](O)[C@H]2O)c(-c2ccc(O)c(O)c2)oc2cc(O)cc(O)c12`, the inhibition is 61.3% (active).

In the case of `FC(F)(F)c1ccccc1NC(=S)Nc1cccc2cnccc12`, the inhibition is 5.4% (inactive).

In the case of `O=C(N/N=C/C(c1ccccc1)c1ccccc1)c1ccccc1F`, the inhibition was -8.5% (inactive).

In the case of `COc1ccc(CNC(=O)C(c2cccs2)N(C(=O)c2csnn2)C2CC2)cc1` (stereo unspecified), the inhibition was 93% (active).

`CC(=O)Nc1ccc(S(=O)(=O)c2ccc(C)cc2)cc1`: the inhibition is 10.7% (inactive).

In the case of `CC(OC(=O)/C=C/c1cccs1)C(=O)Nc1ccc(S(N)(=O)=O)cc1` (stereo unspecified), the inhibition was -5.9% (inactive).

As for `c1ccc2sc(NCC3CCCO3)nc2c1` (stereo unspecified), the inhibition was -11.7% (inactive).

For the compound `O=c1[nH]c(-c2cccnc2)nc2ccccc12`, the inhibition is 7.1% (inactive).

Consider `CN1CCc2cccc3c2[C@H]1Cc1ccc(O)c(O)c1-3`, for which the inhibition is 79.7% (active).

Regarding `CC(=O)/C(N=Nc1c(C)n(C)n(-c2ccccc2)c1=O)=C(\C)O`, the inhibition is -44.4% (inactive).

Regarding `O=C(C1CCC(C(=O)N2CCc3ccccc32)CC1)N1CCc2ccccc21` (stereo unspecified), the inhibition is 3.2% (inactive).

`COc1ccc(/C=N\NC(=O)c2cccc([N+](=O)[O-])c2)cc1Cn1cc([N+](=O)[O-])cn1`: the inhibition was 10% (inactive).

For `c1ccc(CNc2ncnc3nc[nH]c23)nc1`, the inhibition is 8.8% (inactive).

For `Cc1ccc(C)n1-c1ncn[nH]1`, the inhibition was 5.2% (inactive).

With `S=c1[nH]ncn1/N=C/c1ccccn1`, the inhibition was 5.3% (inactive).

As for `COc1ccc(CNS(=O)(=O)c2cccc(S(=O)(=O)N3CCOCC3)c2)cc1`, the inhibition is 6.7% (inactive).

In the case of `CN(C)C(=O)c1nc2ccccc2s1`, the inhibition is 4.6% (inactive).

As for `CCN(CC)S(=O)(=O)c1ccc(NC(=O)COC(=O)CNS(=O)(=O)/C=C/c2ccccc2)cc1`, the inhibition is 5.2% (inactive).

`O=C(O)C1CCCCC1C(=O)NCc1ccc(F)cc1` (stereo unspecified): the inhibition was 13.1% (inactive).

For `COc1cc(C(c2sc3nc(C)nn3c2O)N2CCc3ccccc3C2)cc(OC)c1OC` (stereo unspecified), the inhibition was 11.5% (inactive).

On to `CCOC(=O)Cc1csc(NC(=O)CC)n1`, for which the inhibition was -9.9% (inactive).

Turning to `Cc1cccc(N2CCc3c2nc2ccc(Br)cc2c3N)c1`, the inhibition was 69.9% (active).

In the case of `COc1ccc(C2=CC(c3ccc(OC)c(OC)c3)NC(=S)N2)cc1` (stereo unspecified), the inhibition is 3.4% (inactive).

In the case of `COc1ccc(NC(=S)N/N=C2\CC(C)(C)Oc3ccc(O)cc32)cc1`, the inhibition was 5.4% (inactive).

As for `CC(=O)c1[nH]c(C)c(C(C)=O)c1C`, the inhibition is 11% (inactive).

For the compound `C=CCn1c(SCC(=O)N2N=C(c3ccco3)CC2c2ccco2)nnc1-c1ccncc1` (stereo unspecified), the inhibition is 57.4% (active).

Take `CCN(CC)CCNC(=S)Nc1ccc(F)cc1`: the inhibition was -2.1% (inactive).

Regarding `Oc1c(CN2CCCCC2)cc(Br)c2cccnc12`, the inhibition was 51.6% (active).

On to `CCOC(=O)c1cc(-c2ccccc2)sc1NC(=O)c1ccc(OC)cc1`, for which the inhibition was 68.2% (active).

`CCOC(=O)c1c(C)n(C)c2cc(OCCN(CC)CC)ccc12`: the inhibition is 10.9% (inactive).

Regarding `C=CCNc1nc(N2CCOCC2)c(C#N)c2c1CN(C)CC2`, the inhibition was 9.5% (inactive).

Regarding `CCNc1nc(NCC)nc(N/N=C/c2ccc(N(C)C)cc2)n1`, the inhibition is -12.9% (inactive).

Consider `Cc1cc(C)cc(NC(=S)Nc2cccc3cnccc23)c1`, for which the inhibition was 66.2% (active).

In the case of `CC(NC(=O)COC(=O)c1ccco1)c1ccccc1` (stereo unspecified), the inhibition is 6.4% (inactive).

Turning to `CC1(C)Cc2ccccc2C2=NNC(=O)C2=N1`, the inhibition was 84% (active).

As to `CNCc1ccccc1Sc1cccc(O)c1`, the inhibition is -7% (inactive).

Regarding `Cc1ccc(NC(=O)NC(=O)N(C(C)C)S(C)(=O)=O)nc1`, the inhibition was -7.9% (inactive).

Turning to `O=C(CSc1nc2c(sc3ccccc32)c(=O)n1CCO)NCC1CCCO1` (stereo unspecified), the inhibition is 54% (active).

In the case of `CO[C@H]1C=CO[C@@]2(C)Oc3c(C)c(O)c4c(O)c(c(C=NN5CCN(C6CCCC6)CC5)c(O)c4c3C2=O)NC(=O)C(C)=CC=C[C@H](C)[C@H](O)[C@@H](C)[C@@H](O)[C@@H](C)[C@H](OC(C)=O)[C@@H]1C`, the inhibition was 50.8% (active).

Turning to `CCOC(=O)c1c2ccc(OCC(=O)N/N=C/c3ccc(Cl)cc3)cc2n2ccccc12`, the inhibition is 33.2% (inactive).

With `COc1nc(/C(N)=N/O)nc(N2CCCCC2)n1`, the inhibition is 66.9% (active).

`CCOC(=O)Cc1csc(NC(=O)NC2(C(F)(F)F)Oc3ccccc3O2)n1`: the inhibition was 22.4% (inactive).

As to `Cc1cc(C(=O)c2cnc(/N=C/N(C)C)s2)c(F)cc1Cl`, the inhibition is 93.5% (active).

With `CNC(=O)CN1C(=O)c2cccc3cccc1c23`, the inhibition is -1.5% (inactive).

As for `NS(=O)(=O)c1ccc(CCNC(=O)C2CCC(CNS(=O)(=O)c3ccc(Br)s3)CC2)cc1` (stereo unspecified), the inhibition was 4.5% (inactive).

Take `C=CCN=c1scc(C)n1/N=C/c1ccc(O)c(O)c1`: the inhibition is 49.2% (inactive).

Take `N#Cc1nc(COc2ccccc2)oc1NCCCn1ccnc1`: the inhibition is 0.3% (inactive).

For `CCOC(=O)c1ccc(N=c2ssnc2Cl)cc1`, the inhibition is 66.1% (active).

For `CCOc1cc(/C=C2\C(=O)N(c3ccc(C(N)=O)cc3)N=C2C)ccc1OC(=O)c1cccs1`, the inhibition is 59.8% (active).

As for `Cc1ccc(/C=N/NC(=O)CN2CCN(S(=O)(=O)c3ccc(Br)cc3)CC2)s1`, the inhibition was 4.9% (inactive).

Take `COc1ccc(/C=N\NC(=O)c2cc(O)c(O)c(O)c2)cc1CN1CCN(c2ccc(F)cc2)CC1`: the inhibition was 58.1% (active).

Regarding `CC(C)NC(=O)c1onc(CSc2ccc(F)cc2)c1C(=O)O`, the inhibition was -5.1% (inactive).

For `CN(C)/C=C1/Oc2c(ccc3ccccc23)C1=O`, the inhibition was 21.5% (inactive).

Turning to `CC1=C(C(=O)Nc2ccccc2)C(c2cccc([N+](=O)[O-])c2)Nc2nc3ccccc3n21` (stereo unspecified), the inhibition is 6.9% (inactive).

As for `O=C(Cc1ccc(Cl)cc1)Nc1cccc(S(=O)(=O)Nc2ccccc2F)c1`, the inhibition is 23.4% (inactive).

Regarding `COc1ccc(NC(=O)COC(=O)C(CC(C)C)N2C(=O)C3CC=CCC3C2=O)cc1Cl` (stereo unspecified), the inhibition is 16.5% (inactive).

As to `CC(C)C(NC(=O)c1ccco1)C(=O)NCC(c1ccco1)N(C)C` (stereo unspecified), the inhibition is -3.6% (inactive).

For `O=C(N/N=C/c1coc2ccccc2c1=O)c1ccccc1Br`, the inhibition was -7.2% (inactive).

Consider `CCOC(=O)C1=C(N)Oc2cc(C)n(C)c(=O)c2C1c1ccncc1` (stereo unspecified), for which the inhibition is 10% (inactive).

As for `CCCC1=C(C(=O)OCC)C(/C=C/c2ccccc2)n2ncnc2N1` (stereo unspecified), the inhibition is 2.4% (inactive).

As for `Cc1cc(C)cc(Nc2cc(=O)n(C3CCCCC3)c(=O)[nH]2)c1`, the inhibition is 12.2% (inactive).

With `Cn1cc2ccc(N)cc2n1`, the inhibition was 72.9% (active).

For the compound `Cc1ccc(C)c(C(=O)COC(=O)c2cc(Cl)nc3ccccc23)c1`, the inhibition is 12.6% (inactive).

As for `CCCCCn1c(SCC(=O)OC)nc2c1c(=O)[nH]c(=O)n2C`, the inhibition is 0.2% (inactive).

On to `CCOc1cc(NC(=S)NCCCOC)c(OCC)cc1NC(=O)c1cccs1`, for which the inhibition is 17.4% (inactive).

With `COc1cc(/C=C2\CC/C(=C\c3cc(OC)c(OC)c(OC)c3)C2=O)cc(OC)c1OC`, the inhibition is 4.2% (inactive).

As for `O=C1C[C@@H](c2ccc(O)cc2)Oc2cc(O)cc(O)c21`, the inhibition is 10.6% (inactive).

`CC1(c2ccccc2)NC(=O)N(CC(=O)Nc2cc(S(=O)(=O)N3CCOCC3)ccc2Cl)C1=O` (stereo unspecified): the inhibition was 1.7% (inactive).

On to `COc1cccc(N(CC(=O)N2CCN(C)CC2)S(=O)(=O)c2ccccc2)c1`, for which the inhibition is 2.4% (inactive).

On to `O=C(Nc1ccccc1NS(=O)(=O)c1ccc(F)cc1)C1CCCC1`, for which the inhibition is -1.7% (inactive).

On to `CCN1C(=O)C(F)(CC)C(=O)c2ccccc21` (stereo unspecified), for which the inhibition is 2.2% (inactive).

Turning to `CCc1ccc(Nc2cc(C)nc3nc(C)nn23)cc1`, the inhibition is -5.4% (inactive).

Take `COc1cccc(/C=N/NC(=O)C(=O)N/N=C/c2cccc(OC)c2OC)c1OC`: the inhibition is -0.6% (inactive).

With `Cc1ncc2c(c1OC(=O)c1ccc([N+](=O)[O-])cc1)COC(C)(C)OC2`, the inhibition is -1.9% (inactive).

Consider `CCC(C)(C)n1nnnc1C(c1cc2cc(C)ccc2[nH]c1=O)N1CCCc2ccccc21` (stereo unspecified), for which the inhibition was 44.4% (inactive).

Turning to `COc1cccc(C(=O)COc2ccc3ccc(=O)oc3c2)c1`, the inhibition was -1.6% (inactive).

With `COc1cc(C(=O)O/N=C2\C=CC(=O)C=C2C)cc(OC)c1OC`, the inhibition was 46.4% (inactive).

As for `COc1ccccc1-n1c(=S)[nH]c2c(sc(=S)n2-c2ccccc2)c1=O`, the inhibition is -4.5% (inactive).

In the case of `CCOC(=O)c1cnc(/N=C/N(C)C)s1`, the inhibition is 2.3% (inactive).

Take `CC1(C)Cc2c(c(N3CCCC3)nc3sc4c(N5CCN(CCO)CC5)ncnc4c23)CO1`: the inhibition was -22.8% (inactive).

Regarding `CN(CCO)c1nc(N)c2c(N)nc3c(c2c1C#N)CC(=O)N3C1CCCC1`, the inhibition is 64% (active).

`CS(=O)(=O)Nc1ccc2[nH]c(=O)[nH]c2c1`: the inhibition was 3.3% (inactive).

Take `Cc1ccc(OCCn2c(=S)[nH]c3c(N)ncnc32)cc1`: the inhibition was 8.7% (inactive).

Consider `COc1cc(CNc2ccc(N3CCOCC3)cc2)cc(Br)c1OC`, for which the inhibition is -0.4% (inactive).

Turning to `COC(=O)/C(C(C)=O)=C(\C=C\N(C)C)N(C)C`, the inhibition is 1% (inactive).

Consider `Cc1nn(-c2cc(N3CCCCC3)ccc2N)c(=O)c2ccccc12`, for which the inhibition is 25.5% (inactive).

As for `O=c1[nH]c2ccccc2n2c(-c3ccncc3)nnc12`, the inhibition is 1.8% (inactive).

On to `O=C(Nc1ccc(N2CCCCCC2)cc1)c1ccccc1Cl`, for which the inhibition is 21.5% (inactive).

Take `CN(C)c1ccc(NC(=O)Cn2ncn3c(cc4ccccc43)c2=O)cc1`: the inhibition is 22.7% (inactive).

In the case of `COC1=C(OC)C(=O)C(CCCCCCCCCCO)=C(C)C1=O`, the inhibition is 53.5% (active).

Regarding `COc1ccc(OC)c(N=c2ssnc2Cl)c1`, the inhibition was 88.1% (active).

As to `CC(=O)Nc1ccc(N/C(C)=C/C(=O)c2cccnc2)cc1`, the inhibition was -7.3% (inactive).
